Experimental data: PubChem BioAssay AID720541 (National Center for Advancing Translational Sciences (NCATS), 2013)
“And” between values parts separate entries of the source, which are not always exact repeats. Equal entries are not always repeated. About 420 (32%) of roughly 1,300 compounds were called active. Another 32% or so got no clear call; they are omitted. The call rests on the fitted dose curve; in most records, active means well fitted inhibition curve with a large enough effect; inconclusive means small, poorly fitted or top-dose-only effect; inactive means no such curve, though single readings can be large or run the other way. The list shows a part of the results. Some compounds were tested as several samples or in several runs, with calls that do not always agree.

target: C-terminal-binding protein 1 (Homo sapiens) (UniProt Q13363); assay: qHTS for Inhibitors of the Phosphatase Activity of Eya2: Carboxyl-terminal binding protein (CtBP) Counterscreen for Cherry-picked Compounds; conditions: purified protein-protein binding, AlphaScreen, 3 h; series mostly up to 46.1 µM; further: nearly all actives have a fitted effect of over 65% in size
Excerpt: The Eya protein family is an essential co-activator of the Six1 transcription factor. Six1 is a developmental gene that is abnormally re-expressed in a large percentage of breast cancers. This over-expression plays a causal role in the initiation and metastatic development of breast cancers. The Eya family of protein is also found to contain a unique HAD phosphatase domain with protein tyrosine phosphatase activity which can potentially play a role in Six1-mediated breast tumorigenesis. Recently, Eya2 is found to dephosphorylate the histone variant H2AX and direct cells towards DNA repair instead of apoptosis in the event of DNA damage.
A 1536 well format, fluorescence based qHTS assay was developed and used to target the phosphatase activity of Eya2 (AID 488837). In addition, a CtBP counterscreen was developed using the AlphaScreen technology to evaluate compound selectivity to target […]. The data herein reports the activity of the cherry-picked compounds against the CtBP AlphaScreen. Compounds that are active or have > 100 fold selectivity vs. the Eya2 activity were excluded for further characterization. Inactivity is the desired outcome for the CtBP counterscreen.
NIH Chemical Genomics Center [NCGC]
NIH Molecular Libraries Probe Centers Network [MLPCN]
Assay Submitter (PI): Rui Zhao, University of Colorado Denver
Four microliters of reagent (25 nM GST-E1A, 25 nM CtBP-6x HIS) was dispensed in a 1536 well Greiner plates. Twenty-three nanoliter of test compounds (final concentration of 2.5 nM - 46 uM) and positive control E1A peptide inhibitor (final concentration of 0.14 nM - 4.6 uM) were added to the plates using the Kalypsys pintool equipped with a 1536 pin head. The plates was then incubated at room temperature for 2 hours followed by addition of 1 uL Alpha bead donor / acceptor mix (20 ug/mL final concentration). The assay plates were incubated for additional 1 hour at room temperature and protected from light. The AlphaScreen signal was obtained using the PerkinElmer EnVision plate reader using the 680 nm excitation and 520 - 620 nm emission filters. The data was normalized to the E1A peptide inhibitor for maximum inhibition and DMSO treated wells as negative control.
Potency means the concentration at half of the fitted maximal effect.

SMILES	Potency
COc1ccccc1CNC(=O)CSc1ccc(-c2ccccn2)nn1	8.49 µM (active)
CCC(C)Nc1nc(-c2ccccn2)nc2ccccc12 (centres undefined)	9.53 µM (active)
Cc1oc2c(Cl)c(Cl)c(O)c(CN(C)C)c2c1C(=O)c1ccc(Cl)cc1	15.1 µM (active)
N#C/C(=C/c1ccc(OC(=O)c2ccc(Br)s2)cc1)c1nc2ccccc2[nH]1	inactive
CCCCC1=CC2=C(c3ccco3)C(=O)C(C)(OC(=O)c3ccc(OC)cc3)C(=O)C2=CN1CCc1ccccn1 (centres undefined)	inactive
Cc1ccccc1N=C1NC(=O)/C(=C/c2cccn2C)S1	inactive
CN(C)C(CNC(=O)c1ccc2c(c1)S(=O)(=O)c1ccccc1C2=O)c1ccco1 (centres undefined)	inactive
CC(=O)c1ccc(NS(=O)(=O)c2cccc(C(=O)Nc3ccccc3C(=O)O)c2)cc1	15.1 µM (active)
COc1ccc2c(c1)c1nnc(SC(C)C)nc1n2C	4.78 µM (active)
O=C(Nc1ccc(F)cc1)c1nc[nH]c1C(=O)O	7.57 µM (active)
O=C1c2cccc3cccc(c23)C(=O)N1CCCN1CCN(c2ccc(F)cc2)CC1	inactive
CSc1ccc(/C=N/N2CCN(Cc3ccc(C)cc3C)CC2)cc1	inactive
COc1ccc(S(=O)(=O)c2c(O)c3ccc(C(=O)Nc4ccccc4F)cc3[nH]c2=O)cc1	0.757 µM (active)
CCOC(=O)C(C)N1C(=O)S/C(=C\c2ccc(-c3ccccc3C(=O)O)o2)C1=O (centres undefined)	15.1 µM (active)
COc1ccc(C(CCNCc2ccc(N(C)C)cc2)C(C)C)cc1 (centres undefined)	12 µM (active)
CCCCC(=O)NC(c1ccco1)c1cc(Cl)c2cccnc2c1O (centres undefined)	4.78 µM (active)
O=C(Oc1ccc(C(=S)N2CCCCC2)cc1)c1ccccc1F	inactive
CN(C)c1ccc(C=C2c3ccccc3-c3ccccc32)cc1	8.49 µM (active)
CCC(=O)Nc1ccc(C(=O)COC(=O)c2nc3nccc(C)n3n2)cc1	inactive
O=c1cc(CSc2ccc(Cl)cc2)nc(-c2ccccn2)[nH]1	2.13 µM (active)
O=C(O)c1ccc2c(=O)n3cc(C(=O)c4ccccc4O)cc(Cl)c3nc2c1	12 µM (active)
Cc1cc(/C=C2\C=Cc3ccccc32)ccc1N(C)C	8.49 µM (active)
O=C1CCCC2=C1C(c1ccco1)Nc1ccc3ccccc3c12 (centres undefined)	inactive
Cc1cccc(S(=O)(=O)C(C#N)c2nc3ccccc3nc2N2CCOCC2)c1 (centres undefined)	inactive
COc1cc2c(cc1OC)-c1cc(Nc3ccccc3)nc(=O)n1CC2	6.75 µM (active)

SMILES	Potency
CCOc1ccc(NC(=O)c2sccc2-n2cccc2)cc1	inactive
NNC(=O)c1nc[nH]c1C(=O)Nc1ccccn1	8.49 µM (active)
COc1ccc(CCNc2nc(-c3ccccn3)cs2)cc1OC	7.57 µM (active)
O=c1cc(-c2ccccc2Cl)oc2c(NS(=O)(=O)c3ccccc3OC(F)(F)F)ccc(O)c12	inactive
COc1ccc(NC(=O)c2ccc(COc3ccccc3)o2)c(OC)c1	inactive
Cc1cc(O)cc(O)c1/C=N/NC(=O)c1ccc2c(c1)OCCO2	8.49 µM (active)
COc1cc(N(C)C)ccc1/C=C1\C=Cc2ccccc21	8.49 µM (active)
CCN(CC)c1ccc(/C=C2\C=Cc3ccccc32)cc1	7.57 µM (active)
COc1cc2c(cc1N)-c1ccc(N)cc1C2=O	16.9 µM (active)
CN(Cc1ccccc1F)c1nc(-c2cccnc2)nc2ccccc12	inactive
O=C1C(Nc2cccc(O)c2)=C(N2CCCCC2)C(=O)c2ccccc21	19 µM (active)
CCC(=O)N1N=C(c2ccc(C)o2)CC1c1ccc(N(C)C)cc1 (centres undefined)	inactive
COc1ccc(-c2cc(C3CCNCC3)[nH]n2)cc1	inactive
O=C(Nc1ncc(Cc2ccccc2Cl)s1)c1ccc(-c2cccc([N+](=O)[O-])c2)o1	inactive
O=C(Nc1nncs1)c1cc(-c2ccco2)nc2ccccc12	13.5 µM (active)
C=C(CC[C@]12OC(C(=O)O)C(O)(C(=O)O)C(C(=O)O)(O1)C(OC(=O)/C=C/[C@@H](C)C[C@@H](C)CC)C2O)[C@@H](OC(C)=O)[C@H](C)Cc1ccccc1 (some centres undefined)	inactive
CCOC(=O)c1c(C)oc2c1c(C=NCc1ccccn1)c(O)c1ccccc12	15.1 µM (active)
COc1ccc(C(=O)/C=C/Nc2ccc(S(=O)(=O)Nc3nc(C)cc(C)n3)cc2)cc1OC	12 µM (active)
O=[N+]([O-])c1ccc([N+](=O)[O-])c(Nc2ccc(N3CCOCC3)cc2)c1	inactive
Cc1ccc(-c2nnc(Nc3ccc4c(c3)OCO4)c3ccccc23)cc1S(N)(=O)=O	inactive
COc1cc(NC(=O)CN2C(=O)CSc3ccc(S(=O)(=O)N4CCCC4)cc32)cc(OC)c1	inactive
Cc1cc(C)c2c(n1)sc1c(O)cc(=O)[nH]c12	inactive
C[N+](C)(CCCCCI)c1ccc(/C=C/c2nc3ccccc3s2)cc1	12 µM (active)
CC(=O)N1CCN(/[N+]([O-])=N/Oc2ccc([N+](=O)[O-])cc2[N+](=O)[O-])CC1	inactive
O=C(NCc1ccco1)C1CC2CCC1C2 (centres undefined)	inactive

SMILES	Potency
CCOc1ccc(NC(=O)COc2ccc3c(c2)CCC3)cc1OC	inactive
O=C(CSc1ccc(-c2ccccn2)nn1)N1CCCC1	8.49 µM (active)
COc1ccc(S(=O)(=O)c2c(O)c3ccc(C(=O)Nc4cccc(F)c4)cc3[nH]c2=O)cc1	0.536 µM (active)
O=C(O)CSc1ccc2nnc(-c3cccnc3)n2n1	inactive and 13.5 µM (active)
CSCCC(=O)Nc1nc(-c2ccccn2)cs1	12 µM (active)
CCc1ccc(NC(=O)COC(=O)c2ccccc2OCC(=O)N(C)C)cc1	inactive
COc1cccc(N2CCN(c3ccc4nnc(CCC(=O)Nc5cccc(C(C)=O)c5)n4n3)CC2)c1	inactive
CS(=O)(=O)c1ccc2nc(NC(=O)c3ccccc3Cl)sc2c1	inactive
COc1cc(N(C(C)=O)c2ccc(O)c(C(=O)O)c2)c2ncccc2c1	8.49 µM (active)
Cc1c(CC(=O)NCCCC(=O)O)c(=O)oc2cc3occ(-c4ccccc4)c3cc12	13.5 µM (active)
Cc1nn(-c2ccccc2)c2c1C(c1cccnc1)N1C=C(S(=O)(=O)N3CCCCC3)C=CC1=N2 (centres undefined)	inactive
CCOC(=O)c1ccc(NC(=S)N2CCN(CCN=CC3=C(O)CC(c4ccccc4)CC3=O)CC2)cc1 (centres undefined)	inactive
CN(C)c1ccc(/C=C2\C=Cc3ccccc32)cc1N	13.5 µM (active)
COC(=O)c1c(C)[nH]c(C(=O)C(C)OC(=O)C2CC(=O)N(c3ccc(C)cc3)C2)c1C (centres undefined)	inactive
Cc1ccc(NC(=O)c2[nH]cnc2C(=O)NN)cc1	15.1 µM (active)
COC(=O)c1ccc(NC(=O)CSc2nc(=O)n3cccc(C)c3n2)cc1	13.5 µM (active)
COc1ccc(Oc2nc(-c3ccccn3)ncc2OC)cc1	10.7 µM (active)
O=C(Oc1ccc(-c2nnco2)cc1)c1ccco1	inactive
O=C(CNC(=O)c1cccs1)OCC(=O)c1ccc(Cl)cc1	inactive
CN(C)c1ccc(/C=C2\C(=O)/C(=C/c3ccc(N(C)C)cc3)c3ccccc32)cc1	5.36 µM (active)
COC1=C(Nc2ccc(OC)cc2)C(=O)c2ccccc2C1=O	6.75 µM (active)
COc1cc2c(cc1OC)-c1cc(Nc3ccc(C)cc3)nc(=O)n1CC2	4.26 µM (active)
Cc1ccc(NC(=O)c2ccc3[nH]c(=O)c(=O)[nH]c3c2)nc1	6.75 µM (active)
CCOC(=O)N1CCN(S(=O)(=O)c2ccc(C(=O)NNc3nc4ccc(Cl)cc4s3)cc2)CC1	inactive
CC(=O)Oc1cccc(C(=O)Nc2cccc(C(=O)Nc3ccccc3C(=O)O)c2)c1	8.49 µM (active)

SMILES	Potency
O=C(O)c1ccc(Nc2cnc3ccccc3n2)cc1	inactive
COc1cc(C2C(C#N)=C(N)Oc3n[nH]c(C)c32)ccc1OC(=O)c1ccccc1 (centres undefined)	8.49 µM (active)
CC(=O)NC(c1ccc(Cl)cc1)c1ccc2cccnc2c1O (centres undefined)	1.9 µM (active)
Nc1ccc2c(c1Cl)C(=O)c1ccc(N)c(Cl)c1C2=O	6.01 µM (active)
O=C(Oc1ccc(C(=S)N2CCOCC2)cc1)c1ccc(F)cc1	inactive
O=C(Oc1cncc(Cl)c1)c1sccc1Cl	inactive
O=c1c(CO)cc(CO)cc(CO)c1O	9.53 µM (active)
CC(=O)N1CCCc2cc(S(=O)(=O)N3CCCC(C(=O)N4CCN(c5cc(C)ccc5C)CC4)C3)ccc21 (centres undefined)	inactive
CCOc1ccc(S(=O)(=O)NCc2ccc(C)cc2)c2cccnc12	inactive
Nc1nc2c(c(=O)[nH]1)C(c1cccc3ccccc13)C1=C(N2)c2ccccc2C1=O (centres undefined)	4.26 µM (active)
Cc1cc(NS(=O)(=O)c2ccc(NC(=O)c3cnc(Cl)c(Cl)c3)cc2)nc(C)n1	1.69 µM (active)
COc1cc2[nH]cc(C(=O)NCc3ccccc3)c(=O)c2cc1OC	3.79 µM (active)
CC(C)Nc1nnc(SCC(=O)Nc2ccc3c(c2)C(=O)c2ccccc2C3=O)s1	5.36 µM (active)
CCOC(=O)C(C)Sc1nc(-c2ccccn2)ncc1OC (centres undefined)	2.39 µM (active)
Cc1ccc(Nc2nc(NCCO)nc3c2cnn3C)cc1Cl	7.57 µM (active)
CC(C)OCCCNC(=O)c1ccccc1NC(=O)C1=CSCCO1	inactive
NC(=O)c1nc(C(=O)N2CCCCC2)c2ccccc2n1	inactive
C=CCn1c(C)cc(C(=O)COc2ccc(N(C)S(=O)(=O)c3ccc(NC(C)=O)cc3)cc2)c1C	inactive
O=C(CSc1nnc2c3ccccc3c3ccccc3c2n1)Nc1ccccc1F	12 µM (active)
Cn1nnnc1SCC(=O)Nc1ccc2c(c1)OCO2	inactive
COc1ccc(-c2csc(Nc3ccc(S(N)(=O)=O)cc3)n2)cc1OC	15.1 µM (active)
Cc1ccccc1-c1cnc(C(O)c2c(C)cccc2C)[nH]1 (centres undefined)	inactive
CC1CCC2C(=O)N(c3ccc(C(=O)Oc4cccc5cccnc45)cc3)C(=O)C2C1 (centres undefined)	6.01 µM (active)
O=C(CSc1nnc2c(n1)[nH]c1ccccc12)Nc1ccc(S(=O)(=O)Nc2ncccn2)cc1	5.36 µM (active)
